The record followed here is PubChem BioAssay (Tox21).

Unmarked numbers belong to inactive results. Results filed as inconclusive are left out. Active and inactive are the calls of the source. Calls follow the shape of the dose curve; as a rule, active = well fitted curve in the direction sought with a large enough effect in the repeat runs; inconclusive = weak or mixed curves; inactive = no such curve, though single readings can be large; an effect the other way counts as inactive or inconclusive.

A short description of assay [1]: Caspase-3/7 induction in CHO-K1 cells by small molecules, qHTS cell viability counter screen (AID 1346979). Also: nearly all actives have a fitted effect of over 35% in size. Also: potency is read from the fitted curve at half-maximal effect. The method in brief: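 Wild-type CHO-K1 cells (1,500/well) treated with compound after 5 h plating; after 16 h at 37C, viability read as CellTiter-Fluor fluorescence following 1 h reagent incubation, in the same wells as the caspase read.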
Background: Quantitative high-throughput screening tests each substance at several concentrations.

A short description of assay [2]: Caspase-3/7 induction in CHO-K1 cells by small molecules, qHTS assay (AID 1346980). Also: nearly all actives have a fitted effect of over 15% in size. Also: potency is read from the fitted curve at half-maximal effect. The method in brief: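 Wild-type CHO-K1 cells exposed to compounds for 17hr at 37 C, 5% CO2. Caspase-3/7 activity then measured by Caspase-Glo 3/7 luminescence after 30min at room temperature.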
Assay [3] concerns the target Nuclear receptor subfamily 1 group I member 2 (Homo sapiens) (UniProt O75469). Briefly: Human pregnane X receptor (PXR) small molecule agonists, qHTS assay (AID 1346982). Also: nearly all actives have a fitted effect of over 35% in size. Also: potency is read from the fitted curve at half-maximal effect. Summed up:
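Luminescence (ONE-Glo, 30 min RT) after 24 hr compound exposure of PXR-Luc HepG2 cells; cells rested 5 hr post-plating in 5% charcoal-stripped FBS medium.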

For assay [4], the target named is Nuclear receptor subfamily 1 group I member 2 (Rattus norvegicus) (UniProt Q9R1A7). Briefly: Rat pregnane X receptor (rPXR) activation by small molecules, qHTS assay (AID 1346983). Also: nearly all actives have a fitted effect of over 20% in size. The note with it: rPXR luciferase reporter cells, One-Glo luminescence, 24 h; max activation: stronger effect = higher value. The method in brief: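 Cell-based rPXR activation assay: rPXR cells, 2,000 per well, rested 5hr at 37 C, then exposed to compounds in DMSO for 24 hr at 37 C. Luciferase activity read by One-Glo luminescence after 30 min at room temperature.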
Nuclear receptor subfamily 1 group I member 2 (Rattus norvegicus), sequence (Q9R1A7 whole entry, looked up): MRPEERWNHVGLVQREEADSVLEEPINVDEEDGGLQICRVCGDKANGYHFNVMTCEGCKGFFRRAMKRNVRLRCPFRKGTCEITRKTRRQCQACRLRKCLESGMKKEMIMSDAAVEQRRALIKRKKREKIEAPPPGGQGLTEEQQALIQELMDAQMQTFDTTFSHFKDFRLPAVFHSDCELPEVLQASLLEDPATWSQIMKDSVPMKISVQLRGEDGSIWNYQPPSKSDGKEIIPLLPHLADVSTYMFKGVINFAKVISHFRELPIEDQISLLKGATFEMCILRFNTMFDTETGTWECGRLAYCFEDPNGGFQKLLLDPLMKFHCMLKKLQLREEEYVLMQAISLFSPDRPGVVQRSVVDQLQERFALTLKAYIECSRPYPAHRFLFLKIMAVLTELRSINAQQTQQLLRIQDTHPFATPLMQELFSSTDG

For assay [5], the target named is Nuclear receptor subfamily 1 group I member 2 (Homo sapiens) (UniProt O75469). The assay can be described thus: CYP3A4 induction through human pregnane X receptor (PXR) by small molecules, qHTS assay (AID 1346984). Also: nearly all actives have a fitted effect of over 40% in size. Also: potency is read from the fitted curve at half-maximal effect. Summed up: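 DPX-2 reporter cells; 24h cpd, 37C; Luciferin-IPA 3uM final x3h; One-Glo 30 min RT; lumi read.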
The target of assay [6] is Cytochrome P450 2D6 (Homo sapiens) (UniProt P10635). The assay can be described thus: Cytochrome P450 Family 2 Subfamily D Member 6 (CYP2D6) small molecule antagonists: luciferase reporter qHTS assay (AID 1671196). Also: nearly all actives have a fitted effect of over 50% in size. Also: potency is read from the fitted curve at half-maximal effect. As to activity change, negative = inhibition: series mostly up to about 120 µM. Summed up: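 Inhibition of CYP2D6 was gauged by loss of luminescence, since light produced tracks the luciferin generated from a proluciferin substrate. A 10 min room-temperature preincubation preceded 1 h NADPH-supported turnover.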
Cytochrome P450 2D6 (Homo sapiens), sequence (P10635 whole entry, looked up): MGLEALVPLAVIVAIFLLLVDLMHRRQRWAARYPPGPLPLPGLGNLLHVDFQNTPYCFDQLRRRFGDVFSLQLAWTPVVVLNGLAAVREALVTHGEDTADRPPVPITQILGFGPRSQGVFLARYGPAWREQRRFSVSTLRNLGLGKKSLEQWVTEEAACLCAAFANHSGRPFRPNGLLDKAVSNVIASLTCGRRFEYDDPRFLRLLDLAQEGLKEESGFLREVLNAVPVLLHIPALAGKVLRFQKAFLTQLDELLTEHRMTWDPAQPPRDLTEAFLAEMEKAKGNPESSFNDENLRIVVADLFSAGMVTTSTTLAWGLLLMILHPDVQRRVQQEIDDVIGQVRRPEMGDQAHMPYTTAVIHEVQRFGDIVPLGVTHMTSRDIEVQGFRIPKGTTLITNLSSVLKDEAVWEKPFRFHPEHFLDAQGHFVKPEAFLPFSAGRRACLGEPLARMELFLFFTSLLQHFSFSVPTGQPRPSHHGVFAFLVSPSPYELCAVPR

Assay [7] deals with Cytochrome P450 1A2 (Homo sapiens) (UniProt P05177). Briefly: Cytochrome P450 Family 1 Subfamily A Member 2 (CYP1A2) small molecule antagonists: luciferase reporter qHTS assay (AID 1671199). Also: nearly all actives have a fitted effect of over 50% in size. Also: potency is read from the fitted curve at half-maximal effect. As to activity change, negative = inhibition: series mostly up to about 120 µM. Summed up:
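Signal from luciferin formed by CYP1A2 from a proluciferin substrate is read as luminescence, expressed in relative luminescence units. Compounds sit with enzyme 10 min, NADPH-driven reaction runs 1 h, all at room temperature.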
In general terms: A reporter such as luciferase makes a cellular process visible.

Assay [8] deals with Voltage-gated inwardly rectifying potassium channel KCNH2 (Homo sapiens) (UniProt Q12809). Briefly: Human Ether-a-go-go-Related Gene (hERG) channel small molecule antagonists: fluorescence cell-based qHTS assay (AID 1671200). Also: nearly all actives have a fitted effect of over 50% in size. Also: potency is read from the fitted curve at half-maximal effect.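 As to activity change, negative = inhibition: hERG-expressing U2OS cells given a thallium stimulus after FluxOR II dye loading; series mostly up to about 77 µM.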 The method in brief:
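hERG-U2OS cells plated overnight at 37 C, loaded with FluxOR II dye 1 h at RT in dark; after 10 min, thallium stimulus added. Fluorescence (480/540 nm) read kinetically for 2 min at 1 s intervals.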

In assay [9] the target is Nuclear receptor subfamily 1 group I member 2 (Homo sapiens) (UniProt O75469). Briefly: Human pregnane X receptor (PXR) activation by small molecules, qHTS assay (AID 1346985). Also: nearly all actives have a fitted effect of over 40% in size. Also: potency is read from the fitted curve at half-maximal effect. Summed up: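 DPX-2 cells (HepG2 co-transfected with a PXR response element and a CYP3A4-promoter luciferase construct) were seeded at 2,000 per well, rested 5 hr at 37C, then exposed to DMSO-dissolved compounds for 24 hr. Activation was read as luciferase luminescence.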

Assay [10] has as its target Cytochrome P450 2C19 (Homo sapiens) (UniProt P33261). Briefly: Cytochrome P450 Family 2 Subfamily C Member 19 (CYP2C19) small molecule antagonists: luciferase reporter qHTS assay (AID 1671197). Also: nearly all actives have a fitted effect of over 65% in size. Also: potency is read from the fitted curve at half-maximal effect. As to activity change, negative = inhibition: series mostly up to about 120 µM. Summed up: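 P450-Glo CYP2C19 screening system; proluciferin substrate; DMSO compound stocks; 10 min RT preincubation; NADPH regeneration, 1 h at 37C; luciferin detection reagent, 20 min RT; luminescence as RLU.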

Assay [11] addresses Cytochrome P450 2C9 (Homo sapiens) (UniProt P11712). The assay can be described thus: Cytochrome P450 Family 2 Subfamily C Member 9 (CYP2C9) small molecule antagonists: luciferase reporter qHTS assay (AID 1671198). Also: nearly all actives have a fitted effect of over 50% in size. Also: potency is read from the fitted curve at half-maximal effect. As to activity change, negative = inhibition: series mostly up to about 120 µM. The method in brief: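 P450-Glo proluciferin substrate with CYP2C9 enzyme; 10 min RT preincubation, then NADPH regeneration 1 h at 37C; luciferin detection reagent 20 min RT, luminescence in relative luminescence units.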

Assay [12] has as its target Cytochrome P450 3A4 (Homo sapiens) (UniProt P08684). The assay can be described thus: Cytochrome P450 Family 3 Subfamily A Member 4 (CYP3A4) small molecule antagonists: luciferase reporter qHTS assay (AID 1671201). Also: nearly all actives have a fitted effect of over 50% in size. Also: potency is read from the fitted curve at half-maximal effect. As to activity change, negative = inhibition: series mostly up to about 120 µM. Summed up:
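P450-Glo CYP3A4 luminescent assay: compounds preincubated 10 min at room temperature with enzyme and proluciferin substrate, NADPH regeneration added, 1 h room-temperature reaction, stopped with luciferin detection reagent; luminescence read after 20 min. Ketoconazole positive control.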

Assay [13] can be described thus: Caspase-3/7 induction in HepG2 cells by small molecules, qHTS cell viability counter screen (AID 1346981). Also: nearly all actives have a fitted effect of over 30% in size. Also: potency is read from the fitted curve at half-maximal effect. Summed up:
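Counter screen for cytotoxicity: HepG2 exposed 16 hr to compounds, then CellTiter-Fluor viability signal (fluorescence, 1 hr reagent incubation).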
% is scaled to controls: 0 for no effect and ±100 for the full control effect.

Voltage-gated inwardly rectifying potassium channel KCNH2 (Homo sapiens), sequence (Q12809 whole entry, looked up): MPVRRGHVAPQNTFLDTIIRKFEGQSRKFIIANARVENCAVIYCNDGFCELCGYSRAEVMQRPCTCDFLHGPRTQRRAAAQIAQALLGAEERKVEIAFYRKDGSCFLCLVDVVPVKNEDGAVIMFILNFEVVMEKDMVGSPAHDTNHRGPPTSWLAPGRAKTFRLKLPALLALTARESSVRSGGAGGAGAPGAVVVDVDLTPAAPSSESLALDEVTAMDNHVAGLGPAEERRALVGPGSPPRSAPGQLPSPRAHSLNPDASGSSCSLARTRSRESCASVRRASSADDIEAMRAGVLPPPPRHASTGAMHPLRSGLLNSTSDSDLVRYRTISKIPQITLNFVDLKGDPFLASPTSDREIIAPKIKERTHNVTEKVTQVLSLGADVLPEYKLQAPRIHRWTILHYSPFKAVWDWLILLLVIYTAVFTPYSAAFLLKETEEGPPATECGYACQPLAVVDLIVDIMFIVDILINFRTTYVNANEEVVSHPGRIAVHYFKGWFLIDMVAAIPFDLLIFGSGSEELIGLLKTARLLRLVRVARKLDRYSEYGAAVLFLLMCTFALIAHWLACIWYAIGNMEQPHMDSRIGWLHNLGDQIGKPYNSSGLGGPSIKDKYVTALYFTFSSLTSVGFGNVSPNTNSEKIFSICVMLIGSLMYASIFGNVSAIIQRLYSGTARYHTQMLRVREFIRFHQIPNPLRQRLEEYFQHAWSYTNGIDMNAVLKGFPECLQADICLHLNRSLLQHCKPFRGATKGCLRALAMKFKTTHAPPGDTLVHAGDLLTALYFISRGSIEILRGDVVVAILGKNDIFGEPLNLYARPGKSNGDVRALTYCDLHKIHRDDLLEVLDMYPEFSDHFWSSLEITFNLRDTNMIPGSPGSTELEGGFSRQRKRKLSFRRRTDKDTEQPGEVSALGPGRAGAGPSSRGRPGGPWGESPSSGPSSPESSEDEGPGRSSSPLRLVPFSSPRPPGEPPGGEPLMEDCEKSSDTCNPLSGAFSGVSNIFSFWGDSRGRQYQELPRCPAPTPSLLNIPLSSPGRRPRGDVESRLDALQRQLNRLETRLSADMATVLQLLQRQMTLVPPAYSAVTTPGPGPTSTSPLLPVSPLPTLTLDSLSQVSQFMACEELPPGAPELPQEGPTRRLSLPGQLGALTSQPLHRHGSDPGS
Cytochrome P450 3A4 (Homo sapiens), sequence (P08684 whole entry, looked up): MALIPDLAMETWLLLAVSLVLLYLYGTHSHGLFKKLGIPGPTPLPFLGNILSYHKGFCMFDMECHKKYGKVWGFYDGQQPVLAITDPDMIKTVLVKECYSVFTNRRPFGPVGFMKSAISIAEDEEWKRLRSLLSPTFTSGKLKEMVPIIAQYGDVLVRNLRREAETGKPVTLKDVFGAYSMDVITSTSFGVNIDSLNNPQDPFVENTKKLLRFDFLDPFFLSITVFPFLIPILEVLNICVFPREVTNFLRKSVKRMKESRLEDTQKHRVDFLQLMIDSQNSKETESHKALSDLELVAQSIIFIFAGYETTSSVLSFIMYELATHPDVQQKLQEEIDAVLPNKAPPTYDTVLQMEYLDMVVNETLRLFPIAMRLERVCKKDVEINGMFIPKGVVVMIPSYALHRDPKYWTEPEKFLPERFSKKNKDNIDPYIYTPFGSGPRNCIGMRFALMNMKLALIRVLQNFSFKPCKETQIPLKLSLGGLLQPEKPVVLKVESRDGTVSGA
Cytochrome P450 2C19 (Homo sapiens), sequence (P33261 whole entry, looked up): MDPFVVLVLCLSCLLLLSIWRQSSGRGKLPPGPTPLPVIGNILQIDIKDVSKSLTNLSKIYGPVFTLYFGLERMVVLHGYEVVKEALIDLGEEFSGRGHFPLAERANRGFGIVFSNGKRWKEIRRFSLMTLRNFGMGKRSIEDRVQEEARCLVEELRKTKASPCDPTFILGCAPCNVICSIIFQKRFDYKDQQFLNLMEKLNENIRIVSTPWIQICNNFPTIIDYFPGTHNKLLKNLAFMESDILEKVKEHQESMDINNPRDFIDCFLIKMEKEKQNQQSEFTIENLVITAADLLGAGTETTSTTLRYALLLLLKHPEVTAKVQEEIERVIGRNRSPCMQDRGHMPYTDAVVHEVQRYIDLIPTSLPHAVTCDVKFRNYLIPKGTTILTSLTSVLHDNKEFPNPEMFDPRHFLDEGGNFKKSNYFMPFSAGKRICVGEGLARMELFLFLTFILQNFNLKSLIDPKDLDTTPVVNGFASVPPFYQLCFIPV
Cytochrome P450 2C9 (Homo sapiens), sequence (P11712 whole entry, looked up): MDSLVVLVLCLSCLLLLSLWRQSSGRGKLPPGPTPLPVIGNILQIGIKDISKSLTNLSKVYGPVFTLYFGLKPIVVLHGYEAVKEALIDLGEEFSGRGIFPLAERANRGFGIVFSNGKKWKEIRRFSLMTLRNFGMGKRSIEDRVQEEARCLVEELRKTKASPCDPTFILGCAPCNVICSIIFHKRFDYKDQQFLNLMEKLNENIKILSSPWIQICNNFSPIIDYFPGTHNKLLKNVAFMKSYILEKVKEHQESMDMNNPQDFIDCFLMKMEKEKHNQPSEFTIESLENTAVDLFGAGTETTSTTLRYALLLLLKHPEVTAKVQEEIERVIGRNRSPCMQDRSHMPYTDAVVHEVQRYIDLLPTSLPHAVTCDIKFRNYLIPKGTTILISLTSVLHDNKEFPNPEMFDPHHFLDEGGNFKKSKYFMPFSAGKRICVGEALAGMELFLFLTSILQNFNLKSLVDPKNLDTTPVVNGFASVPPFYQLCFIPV
Cytochrome P450 1A2 (Homo sapiens), sequence (P05177 whole entry, looked up): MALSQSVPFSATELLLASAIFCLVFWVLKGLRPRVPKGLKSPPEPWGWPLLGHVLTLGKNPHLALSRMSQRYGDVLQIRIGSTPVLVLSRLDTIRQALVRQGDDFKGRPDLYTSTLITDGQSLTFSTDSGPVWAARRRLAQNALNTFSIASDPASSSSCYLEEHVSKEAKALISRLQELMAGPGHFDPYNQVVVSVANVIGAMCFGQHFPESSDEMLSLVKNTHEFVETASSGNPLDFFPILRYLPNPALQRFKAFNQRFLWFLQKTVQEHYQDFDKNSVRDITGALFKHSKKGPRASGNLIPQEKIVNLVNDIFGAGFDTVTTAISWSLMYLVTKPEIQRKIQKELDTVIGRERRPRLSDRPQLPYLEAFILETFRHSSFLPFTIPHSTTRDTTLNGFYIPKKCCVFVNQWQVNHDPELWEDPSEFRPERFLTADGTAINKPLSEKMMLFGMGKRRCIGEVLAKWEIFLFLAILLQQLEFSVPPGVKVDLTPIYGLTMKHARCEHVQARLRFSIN

For the compound `CSc1ccc2c(c1)C(N1CCN(C)CC1)Cc1ccccc1S2` (stereo unspecified), the Potency in [1] was 29.8 µM (active); in [5] it was 25.1 µM (active); in assay [6], 1.74 µM (active); in [8] it was 1.07 µM (active). The Potency result in assay [2], in assay [3] and in assay [7] was “inactive” throughout. The max activation in assay [4] is -6.14%.

As to `O=C(Oc1cccc2cccnc12)c1ccccc1`, the Potency is 7.5 µM (active) in assay [1] and 17.4 µM (active) in assay [7]. The Potency entry in assay [2], in [5], in assay [9], in assay [6], in assay [10] and in assay [11] was “inactive” each time. Besides, the Potency entry in assay [8] and in assay [12] was “inactive” in each case.

For `CC(C)CCCCCCCCCCCCCCC(=O)O`, the Potency result in assay [1], in assay [2], in [13], in assay [3], in [6] and in assay [11] was “inactive” in each case. The Potency entry in [7], in [8] and in assay [12] was “inactive” throughout.

`Clc1ccc2n[nH]nc2c1`: the Potency result in assay [1], in assay [2], in assay [13], in [3], in assay [6] and in [10] was “inactive” throughout. In addition, the Potency result in assay [8] and in [12] was “inactive” each time.

For the compound `Clc1ccc2cc3ccccc3cc2c1`, the Potency entry in assay [1], in [2], in assay [13], in assay [6], in assay [8] and in assay [12] was “inactive” each time. Besides, the Potency is 79.6 µM (active) in [10] and 1.59 µM (active) in assay [7].

Turning to `CCCCCCCCCCC=O`, the Potency result in [1], in assay [2], in assay [3], in [6], in assay [11] and in assay [8] was “inactive” throughout. In addition, in [12], the Potency result is “inactive”.

With `CCCCCCCCCCCC[N+](C)(C)CCCCCCCCCCCC`, the Potency in assay [1] is 17.2 µM (active); in [13], 27.3 µM (active); in [6], 20 µM (active); in [10] it was 35.6 µM (active); in assay [7] it was 71 µM (active); in [12] it was 35.6 µM (active). Moreover, the Potency entry in assay [2] and in [3] was “inactive” each time.

As to `Cc1[nH]cnc1C[C@H]1CCc2c(C)c3ccccc3n2C1=O`, the Potency in assay [1] was 47.4 µM (active); in assay [3], 59.6 µM (active); in [6] it was 4.37 µM (active); in assay [11] it was 0.49 µM (active); in assay [7] it was 1.74 µM (active); in [8] it was 5.36 µM (active). The Potency result in assay [2] was “inactive”.

Consider `CCCCN1C(=O)[C@@H]([C@H](O)C2CCCCC2)NC(=O)C12CCN(Cc1ccc(Oc3ccc(C(=O)O)cc3)cc1)CC2`, for which the Potency in [1] is 61.1 µM (active); in assay [13], 30.6 µM (active); in assay [12] it was 17.8 µM (active). In addition, the Potency result in assay [2], in assay [3], in assay [6], in assay [11] and in assay [7] was “inactive” in each case.

In the case of `Cc1ccc(O)c2ncccc12`, the results for the Potency in assay [1], in assay [3] and in assay [7] were 5.31 µM (active), 3.35 µM (active) and 15.5 µM (active), respectively. Besides, the Potency entry in [2], in assay [13], in assay [5], in [9], in [6] and in assay [10] was “inactive” each time. The Potency entry in assay [11] and in [12] was “inactive” each time.

Turning to `Nc1c(Cl)cc(Cl)cc1Cl`, the Potency result in assay [1], in [2], in assay [3], in assay [6], in [10] and in assay [11] was “inactive” each time. Further, the Potency entry in assay [8] is “inactive”. Besides, the Potency in assay [7] was 15.7 µM (active).

Turning to `CSc1ccc(/C=C2/C(C)=C(CC(=O)O)c3cc(F)ccc32)cc1`, the Potency entry in [1], in [2], in assay [3], in [6], in [8] and in assay [12] was “inactive” in each case. The Potency in assay [10] was 17.4 µM (active); in assay [11], 24.5 µM (active); in assay [7], 15.5 µM (active).

For `CCC(C)Nc1ccc(NC(C)CC)cc1` (stereo unspecified), the Potency is 17.6 µM (active) in [1]; 27.8 µM (active) in [13]; 2.88 µM (active) in assay [6]; 1.82 µM (active) in [10]; 5.12 µM (active) in [11]; 40.7 µM (active) in [7]. Further, the Potency in [8] was 7.91 µM (active); in assay [12] it was 8.12 µM (active). Further, the Potency entry in assay [2] is “inactive”.

Regarding `C[n+]1cc2c3c(ccc2c2ccc4cc5c(cc4c21)OCO5)OCO3`, the Potency in [1] was 1.03 µM (active); in [2] it was 1.3 µM (active); in assay [13], 5.17 µM (active); in assay [6], 6.74 µM (active); in assay [7], 12 µM (active). The activation in assay [3] is -46.6% [at 19 µM]. In addition, in assay [8], the activity change, negative = inhibition was -0.0312% [at 15.8 µM].

Take `Nc1ccc(N)c2ccccc12`: the Potency was 30.6 µM (active) in assay [1]; 8.63 µM (active) in [3]; 3.99 µM (active) in assay [6]; 3.17 µM (active) in assay [10]; 3.99 µM (active) in assay [11]; 2.52 µM (active) in [7]. In assay [12], the Potency was 3.55 µM (active). In addition, the Potency result in [2] was “inactive”.

For the compound `CN1CCC(Nc2ncc3ncnc(Nc4ccc(F)c(Cl)c4)c3n2)CC1`, the Potency in assay [1] was 29.8 µM (active); in assay [3], 10.6 µM (active); in assay [9], 28.2 µM (active); in [6] it was 6.92 µM (active). In addition, the Potency entry in assay [2], in [11], in [7], in [8] and in assay [12] was “inactive” each time.

Turning to `N#CSc1ccc(N)c([N+](=O)[O-])c1`, the Potency in assay [1] was 38.8 µM (active); in assay [13] it was 54.8 µM (active); in assay [3], 12.3 µM (active); in [11] it was 40.2 µM (active); in [7], 1.6 µM (active). Moreover, the Potency entry in [2] and in [8] was “inactive” throughout.
